Experimental data as given in PubChem BioAssay (Tox21).
Inconclusive results are not listed. Where a call stands in place of a potency, no number is given. Active and inactive are the calls of the source. Unless noted, the call rests on the fitted dose curve.

Assays:
[1] = Nuclear factor erythroid 2-related factor 2/antioxidant responsive element (Nrf2/ARE) small molecule agonists: qHTS cell viability counter screen in human keratinocytes (AID 1919968; active means well fitted curve in the direction sought with a large enough effect in the repeat runs; an effect the other way counts as inactive or inconclusive; further: nearly all actives have a fitted effect of over 55% in size)
Summary of the method: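 Cells of the KeratinoSens line were plated at 1,500 per well and left for 5 h before compound transfer from DMSO stocks. After a 23 h incubation (37 C, 5% CO2), CellTiter-Fluor was added. Signal was taken as fluorescence intensity 1 h later.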

[2] = Nuclear factor erythroid 2-related factor 2/antioxidant responsive element (Nrf2/ARE) small molecule agonists: luciferase reporter gene qHTS assay in human keratinocytes (AID 1919969); further: nearly all actives have a fitted effect of over 35% in size; further: potency means the concentration at half of the fitted maximal effect
[3] = molecular target: Gonadotropin-releasing hormone receptor (Homo sapiens) (UniProt P30968); experiment: Human gonadotropin-releasing hormone receptor (GnRHR) small molecule agonists, calcium flux assay in GnRHR-HEK293 cells (AID 1920063); further: nearly all actives have a fitted effect of over 35% in size
Sequence of Gonadotropin-releasing hormone receptor (Homo sapiens) (P30968 whole entry, looked up): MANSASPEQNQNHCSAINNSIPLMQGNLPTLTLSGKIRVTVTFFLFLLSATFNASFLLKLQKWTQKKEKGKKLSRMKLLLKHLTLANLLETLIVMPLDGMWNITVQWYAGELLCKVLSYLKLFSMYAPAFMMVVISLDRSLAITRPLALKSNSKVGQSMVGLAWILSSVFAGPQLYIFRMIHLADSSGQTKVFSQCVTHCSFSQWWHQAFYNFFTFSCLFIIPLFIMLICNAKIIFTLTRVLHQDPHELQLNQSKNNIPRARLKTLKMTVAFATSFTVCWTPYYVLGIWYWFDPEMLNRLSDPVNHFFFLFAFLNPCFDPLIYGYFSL
Summary of the method: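 Compounds dissolved in DMSO are pin-transferred onto dye-loaded GnRHR-HEK293 cells, which were seeded 18 h before at 37 C/5% CO2. Calcium signal is read as fluorescence intensity at 1 s intervals for 3 min.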

[4] = molecular target: KiSS-1 receptor (Homo sapiens) (UniProt Q969F8); experiment: Human kisspeptin (KISS1R) small molecule agonists, calcium flux assay in KISS1R-HEK293 cells (AID 1920064; active means well fitted curve in the direction sought with a large enough effect in the repeat runs; an effect the other way counts as inactive or inconclusive)
Sequence of KiSS-1 receptor (Homo sapiens) (Q969F8 whole entry, looked up): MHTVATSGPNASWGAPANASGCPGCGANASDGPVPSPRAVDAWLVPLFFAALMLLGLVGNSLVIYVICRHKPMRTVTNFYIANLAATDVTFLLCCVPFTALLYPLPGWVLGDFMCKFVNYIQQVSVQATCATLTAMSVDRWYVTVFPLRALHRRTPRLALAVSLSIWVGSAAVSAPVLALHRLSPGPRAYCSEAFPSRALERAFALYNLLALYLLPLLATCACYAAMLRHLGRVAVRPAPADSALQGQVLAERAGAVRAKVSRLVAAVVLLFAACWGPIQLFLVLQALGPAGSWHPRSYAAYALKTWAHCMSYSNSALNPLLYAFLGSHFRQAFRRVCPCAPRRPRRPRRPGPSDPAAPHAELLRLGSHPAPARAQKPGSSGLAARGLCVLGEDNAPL
Summary of the method: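 Cell line: HEK293, stable human KISS1R. Dye loading 1 h at 37 C after 18 h culture. Read: kinetic fluorescence, 480/540 nm, 3 min at 1 s intervals.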

[5] = G protein-coupled receptor (GPCR) small molecule agonists, calcium flux assay: HEK293 wild type cell line counter screen (AID 1920065)
Summary of the method: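 Tox21 10K compounds, 15 concentrations each in triplicate, pin-transferred in DMSO onto dye-loaded cells; kinetic read at 480/540 nm for 3 min, 1 s intervals.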

[6] = p53 small molecule agonists, cell-based qHTS assay with human liver microsomes (AID 1963577)
Summary of the method: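 Cells carrying a p53-responsive bla reporter were rested 5 h (37 C, 5% CO2) before compound transfer. Human liver microsomes plus NADPH, 0.5 mg/mL final apiece, supplied metabolism during the 16 h 37 C exposure.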

[7] = p53 small molecule agonists, cell-based qHTS assay with rat liver microsomes (AID 1963578)
Summary of the method: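 Fluorescence from a beta-lactamase reporter under a p53 response element was measured after cells had been incubated 16 h at 37 C with test compound and rat liver microsomes plus NADPH (0.5 mg/mL final each).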

[8] = p53 small molecule agonists, cell-based qHTS assay with human liver microsomes: qHTS cell viability counter screen (AID 1963579); further: nearly all actives have a fitted effect of over 45% in size
Summary of the method: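 Seed p53RE-bla cells at 4,000 per well; incubate 5 h at 37 C; add compound, human liver microsomes and NADPH; incubate 16 h at 37 C; add CellTiter-Glo; after 30 min at room temperature, read luminescence.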

[9] = p53 small molecule agonists, cell-based qHTS assay with rat liver microsomes: qHTS cell viability counter screen (AID 1963580); further: nearly all actives have a fitted effect of over 45% in size
Summary of the method: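 Counter screen for cytotoxicity under metabolic activation: rat liver microsomes and NADPH, 0.5 mg/mL final each, added with compounds to p53RE-bla HCT-116 cells; 16 h at 37 C, then ATP luminescence read.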

[10] = p53 small molecule agonists, cell-based qHTS assay: qHTS cell viability counter screen (AID 1963581); further: nearly all actives have a fitted effect of over 45% in size
Summary of the method: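 ATP content measured by luminescence in HCT-116 p53RE-bla cells treated 16 h at 37 C, same wells as the reporter screen.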

[11] = molecular target: 5-hydroxytryptamine receptor 2A (Homo sapiens) (UniProt P28223); experiment: 5-hydroxytryptamine receptor 2A (HTR2A) small molecule antagonists, cell-based qHTS assay (AID 1963586); further: nearly all actives have a fitted effect of over 45% in size
Sequence of 5-hydroxytryptamine receptor 2A (Homo sapiens) (P28223 whole entry, looked up): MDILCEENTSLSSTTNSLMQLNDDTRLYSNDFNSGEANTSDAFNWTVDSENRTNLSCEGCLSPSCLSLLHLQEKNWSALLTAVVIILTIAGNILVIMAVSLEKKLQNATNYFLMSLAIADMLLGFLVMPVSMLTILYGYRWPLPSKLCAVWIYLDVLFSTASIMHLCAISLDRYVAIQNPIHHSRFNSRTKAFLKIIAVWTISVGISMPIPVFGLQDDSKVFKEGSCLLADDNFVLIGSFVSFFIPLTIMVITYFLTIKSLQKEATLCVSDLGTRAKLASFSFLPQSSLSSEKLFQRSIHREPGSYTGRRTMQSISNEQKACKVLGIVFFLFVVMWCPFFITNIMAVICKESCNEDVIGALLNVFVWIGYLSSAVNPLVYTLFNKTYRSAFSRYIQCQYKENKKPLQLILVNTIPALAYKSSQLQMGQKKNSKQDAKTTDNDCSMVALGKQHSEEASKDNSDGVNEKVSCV
Summary of the method: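 CHO cells stably expressing human HTR2A were plated for 18 h at 37 C, then loaded with calcium dye for 1 h. Compounds were preincubated 5 min at room temperature before DOI (4 nM solution) was added. Kinetic fluorescence was read for 3 min.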

[12] = molecular target: Muscarinic acetylcholine receptor M1 (Homo sapiens) (UniProt P11229); experiment: Cholinergic receptor muscarinic 1 (CHRM1) small molecule antagonists, cell-based qHTS assay (AID 1963588); further: nearly all actives have a fitted effect of over 40% in size
Sequence of Muscarinic acetylcholine receptor M1 (Homo sapiens) (P11229 whole entry, looked up): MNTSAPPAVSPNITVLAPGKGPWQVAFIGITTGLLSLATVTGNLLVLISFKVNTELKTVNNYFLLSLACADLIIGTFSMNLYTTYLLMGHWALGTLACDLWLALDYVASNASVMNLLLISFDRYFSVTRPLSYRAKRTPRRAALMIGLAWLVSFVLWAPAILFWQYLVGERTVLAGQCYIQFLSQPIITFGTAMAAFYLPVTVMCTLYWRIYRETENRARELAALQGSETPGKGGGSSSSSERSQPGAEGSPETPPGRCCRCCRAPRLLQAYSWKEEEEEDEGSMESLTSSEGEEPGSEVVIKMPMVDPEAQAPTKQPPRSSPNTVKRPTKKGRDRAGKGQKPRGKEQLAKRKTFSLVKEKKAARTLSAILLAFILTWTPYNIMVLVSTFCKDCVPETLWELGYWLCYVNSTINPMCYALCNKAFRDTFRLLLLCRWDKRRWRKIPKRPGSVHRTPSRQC
Summary of the method: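 Compounds were tested at 15 concentrations in three independent runs. Dye-loaded CHRM1-CHO cells were exposed 5 min at room temperature before stimulation by acetylcholine added at 50nM. Intracellular calcium was read kinetically on FDSS for 3 min.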

[13] = molecular target: Muscarinic acetylcholine receptor M1 (Homo sapiens) (UniProt P11229); experiment: Cholinergic receptor muscarinic 1 (CHRM1) small molecule agonists, cell-based qHTS assay (AID 1963589); further: nearly all actives have a fitted effect of over 35% in size
Summary of the method: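 Homogeneous fluorescence calcium flux, agonist mode. Human M1-expressing CHO cells; compound dosed at 15 concentrations, three independent runs; signal sampled every 1 sec.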

[14] = cAMP Responsive Elements (CRE) small molecule agonists, cell-based qHTS assay (AID 1963590)
Summary of the method: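 HEK 293T cells stably bearing CRE-bla were plated at 2,000 cells per well and rested 18 h. Compounds, positive controls or DMSO were added for 3 h at 37 C. LiveBLAzer B/G substrate was then loaded for 2 h at room temperature.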

[15] = cAMP Responsive Elements (CRE) small molecule antagonists, cell-based qHTS assay (AID 1963591; active means well fitted inhibition curve with a large enough effect in the signal ratio in the repeat runs, not every such curve was filed as active; the % refers to the signal ratio)
Summary of the method: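 First, CRE-bla HEK293T cells settled 18 h at 37 C. Next, compound and 0.25 uM final NKH477 were applied for 3 h. Last, LiveBLAzer B/G substrate was loaded for 2 h at room temperature.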

[16] = molecular target: Beta-2 adrenergic receptor (Homo sapiens) (UniProt P07550); experiment: Adrenergic beta2 receptor (ADRB2) small molecule antagonists, cell-based qHTS assay (AID 1963592); further: series mostly up to about 92 µM; nearly all actives have a fitted effect of over 50% in size
Sequence of Beta-2 adrenergic receptor (Homo sapiens) (P07550 whole entry, looked up): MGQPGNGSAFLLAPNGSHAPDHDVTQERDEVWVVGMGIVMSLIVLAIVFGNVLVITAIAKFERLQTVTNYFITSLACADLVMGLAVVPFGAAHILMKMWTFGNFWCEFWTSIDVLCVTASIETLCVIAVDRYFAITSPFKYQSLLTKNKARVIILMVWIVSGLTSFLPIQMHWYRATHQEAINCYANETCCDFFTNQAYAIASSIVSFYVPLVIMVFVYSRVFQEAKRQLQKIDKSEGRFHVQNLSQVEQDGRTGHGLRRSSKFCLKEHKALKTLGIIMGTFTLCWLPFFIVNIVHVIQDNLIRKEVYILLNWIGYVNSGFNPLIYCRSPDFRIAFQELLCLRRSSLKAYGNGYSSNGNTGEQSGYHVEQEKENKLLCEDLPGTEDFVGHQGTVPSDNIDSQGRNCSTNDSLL
Summary of the method: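 Assay format: CHO-ADRB2 cells, 18-20hr seeding at 37C/5% CO2, then compound plus 1nM isoproterenol agonist mix for 0.5hr RT. Homogeneous time-resolved fluorescence cAMP detection after 1hr, expressed as 665/615 nm ratio.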

[17] = molecular target: D(2) dopamine receptor (Homo sapiens) (UniProt P14416); experiment: Dopamine D2 receptor (DRD2) small molecule agonists, cell-based qHTS assay (AID 1963594); further: nearly all actives have a fitted effect of over 35% in size
Sequence of D(2) dopamine receptor (Homo sapiens) (P14416 whole entry, looked up): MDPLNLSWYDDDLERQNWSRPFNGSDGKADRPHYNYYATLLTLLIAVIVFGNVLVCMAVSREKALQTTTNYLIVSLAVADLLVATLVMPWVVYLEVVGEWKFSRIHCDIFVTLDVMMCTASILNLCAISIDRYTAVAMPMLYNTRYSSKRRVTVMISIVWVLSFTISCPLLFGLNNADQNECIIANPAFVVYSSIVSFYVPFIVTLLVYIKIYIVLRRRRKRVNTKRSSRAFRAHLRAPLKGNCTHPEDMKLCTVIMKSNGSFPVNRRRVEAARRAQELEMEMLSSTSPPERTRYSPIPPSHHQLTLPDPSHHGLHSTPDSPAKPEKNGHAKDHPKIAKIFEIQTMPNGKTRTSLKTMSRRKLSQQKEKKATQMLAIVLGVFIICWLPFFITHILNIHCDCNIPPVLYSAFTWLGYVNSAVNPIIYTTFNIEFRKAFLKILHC
Summary of the method: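 HEK293 cells stably expressing DRD2 were cultured 24 h at 37 C, then given Ro20-1724 (0.1 mM final) and compounds for 10 min at room temperature. NKH477 (200nM) was then added for 30 min. cAMP was read by HTRF.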

[18] = molecular target: D(2) dopamine receptor (Homo sapiens) (UniProt P14416); experiment: Dopamine D2 receptor (DRD2) small molecule antagonists, cell-based qHTS assay (AID 1963595; active means well fitted inhibition curve with a large enough effect in the signal ratio in the repeat runs, with a control signal flat; the % refers to the signal ratio)
Summary of the method: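 HEK293 cells stably expressing DRD2 were preincubated with 0.1 mM Ro20-1724, then with compound for 10 min at room temperature. Cells were stimulated with 200 nM NKH477 plus 12 nM quinpirole for 30 min, and cAMP was read by HTRF.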

[19] = molecular target: 5-hydroxytryptamine receptor 2A (Homo sapiens) (UniProt P28223); experiment: 5-hydroxytryptamine receptor 2A (HTR2A) small molecule agonists, cell-based qHTS assay (AID 1963587); further: nearly all actives have a fitted effect of over 30% in size
Summary of the method: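 HTR2A-CHO cells, plated 18 h at 37 C/5% CO2, dye-loaded 1 h at 37 C; compounds in DMSO added by pin tool (agonist mode). Intracellular calcium flux read as kinetic fluorescence on FDSS over 2 min at 1 s intervals.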

Row | SMILES | Potency [1] | Potency [2] | Potency [3] | Potency [4] | Potency [5] | Potency [6] | Potency [7] | Potency [8] | Potency [9] | Potency [10] | Potency [11] | Potency [12] | Potency [13] | Potency [14] | Potency [15] | Potency [16] | Potency [17] | Potency [18] | Potency [19]
1 | O=C(O)[C@@H](O)[C@H](O)[C@H](O)[C@@H](O)C(=O)O | inactive | inactive | inactive | inactive | inactive | inactive | inactive | inactive | inactive | inactive | inactive | inactive | inactive | inactive | inactive | inactive | inactive | inactive | –
2 | CCOCCC(=O)OCC | inactive | inactive | inactive | inactive | inactive | inactive | inactive | inactive | inactive | inactive | inactive | inactive | inactive | inactive | inactive | – | inactive | inactive | inactive
3 | O=Nc1ccc(NO)cc1 | inactive | 63.6 µM (active) | inactive | inactive | inactive | inactive | inactive | inactive | inactive | inactive | inactive | inactive | inactive | – | inactive | – | – | – | inactive
4 | CC1CNCC(C)O1 (stereo not drawn) | inactive | inactive | inactive | inactive | inactive | inactive | inactive | inactive | inactive | inactive | inactive | inactive | inactive | inactive | inactive | – | inactive | inactive | inactive
5 | COC(=O)c1sccc1S(N)(=O)=O | inactive | inactive | inactive | inactive | inactive | inactive | inactive | inactive | inactive | inactive | inactive | inactive | inactive | inactive | inactive | inactive | inactive | inactive | inactive
6 | Cc1cc(N)n(-c2ccccc2)n1 | inactive | inactive | inactive | inactive | inactive | inactive | inactive | inactive | inactive | inactive | inactive | inactive | inactive | inactive | inactive | inactive | inactive | inactive | inactive
7 | Cc1ncc(CSSCc2cnc(C)c(O)c2CO)c(CO)c1O | inactive | inactive | inactive | inactive | inactive | inactive | inactive | inactive | inactive | inactive | inactive | inactive | inactive | – | inactive | inactive | inactive | inactive | inactive
8 | O=C(O)C(S)C(S)C(=O)O (stereo not drawn) | inactive | inactive | inactive | inactive | inactive | inactive | inactive | inactive | inactive | inactive | inactive | inactive | – | inactive | inactive | inactive | inactive | inactive | inactive
